Source: PubChem
MARV entry inh: inhibitors of Marburg virus binding or cell entry; Marburg virus pseudotyped entry inhibition, cell reporter; Potency, µM (titrated, usually from 37.8 µM), actives largely listed as inhibitors; 300,000 tested, 1.8% active; AID 540276; calls by dose curve; tested in HEK293 cells
Pf growth 96h: P. falciparum growth inhibition at 96 hour, primary screen for plastid delayed-death inhibitors; P. falciparum luciferase reporter growth, 96 h; Potency, µM (series often up to 28.7 µM), hits mostly inhibitors; 320,000 tested, 6.9% active; AID 504834
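Two-generation exposure (96 h) targets delayed-death phenotype. Reporter parasites carrying integrated firefly luciferase, in red cells at 2% hematocrit and 0.05% parasitemia final, kept at 37 C, 5% CO2; luminescence loss indicates inhibition.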
Shiga toxin inh: blocks Shiga toxin action in Vero cells | Vero cells, Shiga toxin protein synthesis inhibition reporter | inhibition, % at 38.7 µM | 290,000 tested, 9.2% active; in the data active = inhibition mostly above about 28%, no sharp cut-off; inactive = mostly below about 43%
Lassa entry inh: Lassa virus entry inhibition | Lassa virus pseudotype entry inhibition, cell reporter | Potency, µM (top dose mostly 37.9 µM), hits mostly inhibitors | 300,000 tested, 1.2% active | AID 540256; calls by dose curve; tested in HEK293 cells; note: nearly all actives have a fitted effect of over 50% in size
CHX counter: affects cycloheximide protein synthesis inhibition readout, counter-screen; cell reporter, cycloheximide protein synthesis inhibition counterscreen; max response, %; 300,000 tested, 12% active; in the data active = max response mostly above about 13%, no sharp cut-off; inactive = mostly below about 14%; note: read at 38.3 µM for the half of the compounds with a filed dose
Pf growth 48h: P. falciparum growth inhibition at 48 hours (one generation); P. falciparum luciferase growth in erythrocytes, 48 h; 310,000 tested, 5.9% active; Potency, µM (titrated, usually from 28.7 µM), hits mostly inhibitors
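Luminescence readout; reporter = integrated firefly luciferase in P. falciparum. RBC culture at 2% hematocrit, 0.1% parasitemia final, 37 C/5% CO2; decreased signal taken as growth inhibition.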
Large screens that a line does not name were inactive. Hits are enriched below; roughly 19% of the tested compounds scored in any of these assays. Unless noted, calls come from the whole dose curve; as a rule, active = well fitted inhibition curve with a large enough effect; inconclusive = small, poorly fitted or top-dose-only effect, or another doubt; inactive = no such curve, though single readings can be large or run the other way.

CCCC/C(C)=C/[C@@H](NP(=O)(c1ccccc1)c1ccccc1)c1ccccc1	MARV entry inh inconclusive, Pf growth 96h 14.7µM, Lassa entry inh inconclusive, Pf growth 48h inconclusive
Cc1cc2oc(=O)cc(CN3CCN(S(=O)(=O)c4ccc5c(c4)OCCO5)CC3)c2cc1C	Pf growth 96h inconclusive, Pf growth 48h inconclusive
COc1cc(/C=N/Nc2ccccc2[N+](=O)[O-])cc(OC)c1O	Shiga toxin inh 88, CHX counter 26 (no result: Lassa entry inh)
O=C(COC(=O)CC12CC3CC(CC(C3)C1)C2)Nc1cccnc1Cl	CHX counter 25
O=C(CN1CCN(c2ccccc2O)CC1)Nc1cc([N+](=O)[O-])ccc1Cl	Pf growth 96h inconclusive, Pf growth 48h 9.28µM (no result: MARV entry inh, Lassa entry inh)
Cc1nnsc1C(=O)NC1CCCc2c1cnn2-c1ccccc1F (stereo not drawn)	MARV entry inh inconclusive, Lassa entry inh 0.5µM
NC(=O)c1nn2c(C(F)(F)F)cc(-c3ccccc3)nc2c1Br	Pf growth 96h inconclusive (no result: MARV entry inh, Lassa entry inh)
CCOC(=O)c1ccc(NC(=O)c2nc(SC)ncc2Cl)cc1	Pf growth 96h inconclusive (no result: MARV entry inh, Lassa entry inh)
COc1ccc(NC(=O)Nc2cc(C)ccc2F)cc1OC	Pf growth 96h inconclusive, Shiga toxin inh 41, Lassa entry inh inconclusive, CHX counter 18
COC(=O)/C=C/c1ccccc1S(=O)(=O)N(Cc1ccccc1)Cc1ccco1	Pf growth 96h inconclusive, Pf growth 48h inconclusive (no result: MARV entry inh, Lassa entry inh)
Cc1nn(CCOc2ccccc2)c(=O)n1-c1ccc(Cl)cc1	Shiga toxin inh 76, CHX counter 30
O=C(c1cc(-c2ccccc2)nc2ccccc12)N1CCCc2ccccc21	MARV entry inh inconclusive, Pf growth 96h inconclusive, Pf growth 48h 2.9µM
CC(=O)Nc1ccc(SCCCC(=O)c2ccccc2)cc1	Shiga toxin inh 72, Lassa entry inh inconclusive, CHX counter 29
CCOc1nc(C)ccc1-c1noc(C)n1	Pf growth 96h inconclusive
O=c1[nH]c(CN(CCO)CCO)nc2c1C1(CCCCC1)Cc1ccccc1-2	none
Cc1cc(C)n(-c2ccc(F)cc2CN2CCN(Cc3ccccc3)C(CCO)C2)n1 (stereo not drawn)	MARV entry inh inconclusive, Pf growth 96h inconclusive
N/C(=N\OC(=O)CSc1ccccc1)c1ccncc1	Pf growth 96h inconclusive, Shiga toxin inh 79, CHX counter 47 (no result: MARV entry inh, Lassa entry inh)
CN1C(=O)N(C)C2C1N(CN1CCCCC1)C(=O)N2CN1CCCCC1 (stereo not drawn)	none
COc1ccc(C2=NN(S(C)(=O)=O)C(c3cccs3)C2)cc1 (stereo not drawn)	MARV entry inh inconclusive, Shiga toxin inh 59.6, CHX counter 40.7
Cc1ccc(/C=N\NC(=O)COc2ccc(C)cc2[N+](=O)[O-])cc1	Pf growth 96h inconclusive, Pf growth 48h inconclusive
C/C(=N\NC(=O)Cn1nc(C)c([N+](=O)[O-])c1C)c1ccc(O)cc1	MARV entry inh inconclusive, Pf growth 96h inconclusive, Lassa entry inh inconclusive
CC(C)n1c(NCc2cc(Cl)ccc2O)nc2ccccc21	none (no result: MARV entry inh, Lassa entry inh, Pf growth 48h)
COc1ccc(Cl)cc1C(=O)Nc1ccccc1N1CCN(C(=O)C(C)C)CC1	MARV entry inh inconclusive, Pf growth 96h 5.2µM, Pf growth 48h 5.9µM
Cc1ccc(C(=O)N2CC(C)OC(C)C2)c(Cl)c1 (stereo not drawn)	Pf growth 96h 3.7µM (no result: Pf growth 48h)
O=C1N/C(=N\N=C\c2cccs2)SC1Cc1cccc(Cl)c1 (stereo not drawn)	MARV entry inh inconclusive, Lassa entry inh inconclusive, Pf growth 48h 13µM
O=C(CN1CCCC1)Nc1c2c(nc3ccccc13)N(Cc1ccccc1)CC2	MARV entry inh inconclusive, Pf growth 48h inconclusive (no result: Pf growth 96h)
CCOc1ccc(-n2cnc3scc(-c4ccc(OC)c(OC)c4)c3c2=O)cc1	Pf growth 96h 2.6µM, Lassa entry inh inconclusive, Pf growth 48h inconclusive
CCOC(=O)N1CCN(C(=O)Cn2ncc3c4ccccc4n(Cc4ccc(F)cc4)c3c2=O)CC1	Lassa entry inh inconclusive (no result: Pf growth 96h, Shiga toxin inh, CHX counter, Pf growth 48h)
O=C(CNc1cccc2ccccc12)N/N=C/c1ccc([N+](=O)[O-])o1	MARV entry inh inconclusive, Pf growth 96h 1.2µM, Lassa entry inh inconclusive, CHX counter 10, Pf growth 48h 3.3µM
COc1cc(-c2cccs2)cc(=O)c2c(C)oc(C)c12	Pf growth 96h 12µM, Pf growth 48h inconclusive
O=C(Nc1ccc(N2CCOCC2)c(Cl)c1)c1ccc(-n2cnnc2)cc1	Pf growth 96h inconclusive (no result: MARV entry inh, Lassa entry inh)
O=C(O)CNS(=O)(=O)c1cccc2nsnc12	none (no result: Pf growth 48h)
Clc1ccc2nc(-c3ccc4c(c3)OCO4)cn2c1	MARV entry inh inconclusive, Shiga toxin inh 76, Lassa entry inh inconclusive, CHX counter 35
